# Screening results (PubChem)
# Shown are actives, neighbours in structure and some others; about 5.4% of the full set was active somewhere.
# Exocytosis inh – LAMP-1 surface exposure blockers, TALL-104 cells – cell-based, flow cytometry, MLPCN library, primary screen | TALL-104 LAMP-1 surface exposure; cells stimulated with thapsigargin and PMA | inhibition, % at 10 µM | hit rate 0.66% among 360,000;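 active = inhibition above about 55%, limit read from the data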
# ALR inh – inhibitors of human ALR sulfhydryl oxidase, primary screen, biochemical, H2O2 detection, HRP-luminol luminescence, single point. hit rate 3.8% among 290,000. FAD-linked sulfhydryl oxidase ALR (Homo sapiens), P55789. inhibition, % (no concentration beside the values). purified ALR, DTT oxidation;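 active = mean replicate inhibition above about 79%, with every replicate also reaching it, limit read from the data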
# Target sequence (P55789 whole entry, looked up): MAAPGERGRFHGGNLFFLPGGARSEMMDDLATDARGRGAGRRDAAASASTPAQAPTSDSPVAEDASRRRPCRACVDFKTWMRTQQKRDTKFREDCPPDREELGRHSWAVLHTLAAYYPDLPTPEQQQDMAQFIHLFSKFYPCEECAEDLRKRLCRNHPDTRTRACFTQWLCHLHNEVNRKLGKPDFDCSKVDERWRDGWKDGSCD
# beta cell repl – inducers of MIN6 beta-cell proliferation, primary screen, ATP luminescence, uHTS; MIN6 cells proliferation, ATPlite luminescence, 48 h; cells starved in 0.2% serum; 100% = growth in 10% serum; proliferation, % at 10 µM; hit rate 0.29% among 330,000; AID 2380, 2010;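 active = compounds whose signal lies at least 3.5 SD above the mean of all wells on their plate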
# PfM18AAP inh – PfM18AAP inhibitors, malaria aminopeptidase, primary screen, biochemical, QFRET, recombinant enzyme; M18 aspartyl aminopeptidase (Plasmodium falciparum 3D7); H-Glu-NHMec fluorogenic cleavage; inhibition, % at 7.35 µM; hit rate 1.2% among 290,000;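 active = inhibition above the campaign mean inhibition over all tested compounds plus 3 SD, cut at about 28% in these data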
# GASC-1 inh – inhibitors of GASC-1 histone demethylase, primary screen, biochemical, fluorescence, DELFIA europium; Lysine-specific demethylase 4C (Homo sapiens), Q9H3R0; GST-JMJD2C(1-420) H3K9me3 demethylation; inhibition, % at 2.35 µM; hit rate 0.069% among 330,000;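 active = more than half of a compound's replicate wells show inhibition beyond 50%, single wells judged on their own value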;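 also: signal counts dimethyl H3K9 product captured on neutravidin plate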
# Target sequence (Q9H3R0 1-420 limits assumed): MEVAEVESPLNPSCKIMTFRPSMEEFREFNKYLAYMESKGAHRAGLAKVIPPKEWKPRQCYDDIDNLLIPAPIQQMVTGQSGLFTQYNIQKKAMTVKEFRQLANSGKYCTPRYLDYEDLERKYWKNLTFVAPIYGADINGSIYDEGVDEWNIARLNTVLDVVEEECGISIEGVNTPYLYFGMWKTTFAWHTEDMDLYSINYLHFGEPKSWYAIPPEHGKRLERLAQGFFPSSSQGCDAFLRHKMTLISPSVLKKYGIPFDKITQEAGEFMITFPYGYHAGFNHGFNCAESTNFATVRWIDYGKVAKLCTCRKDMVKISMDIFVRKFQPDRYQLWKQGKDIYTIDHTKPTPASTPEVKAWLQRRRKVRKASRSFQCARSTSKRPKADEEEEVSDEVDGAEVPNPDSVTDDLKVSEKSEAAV
# SMARCA2 activ – SMARCA2 (BRM) function activators, primary screen, cell-based, luminescence, high throughput; MG213 cells, MMTV-luciferase reporter, dexamethasone, overnight; activation, % at 9.1 µM; hit rate 1% among 370,000; AID 652017, 2013; in the data active = activation above about 7.8%
# SMARCA2 act conf – SMARCA2 (BRM) function activators, confirmation, cell-based, luminescence, triplicate | MG213 cells, MMTV-luciferase with dexamethasone, overnight; MG213 cells expressing E1A, Rb sequestered; DMSO wells 0%, reference activator 100% | hit rate 30% among 3,500 | activation, % at 9.1 µM | shares compounds with SMARCA2 activ;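 active = activation above its plate's cutoff, the mean activation of tested wells plus 3 SD, cut at about 7.9% in these data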
# VP16 Luc act – GAL4-VP16 luciferase reporter activation, counter-screen for SMARCA2 (BRM) activator project, cell-based, pG5luc, luminescence, high throughput | AID 686939, 2013 | shares compounds with SMARCA2 activ | hit rate 41% among 3,500 | HEK293 GAL4-VP16 pG5luc reporter; scaled: DMSO wells 0%, SAHA wells 100% | activation, % at 9.1 µM;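 active = activation above the solvent-only control well mean plus 3 SD, averaged across control plates, cut at about 5.2% in these data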
# Hits are given with their value; – = inactive; · = no result shown.
SMILES,Exocytosis inh,ALR inh,beta cell repl,PfM18AAP inh,GASC-1 inh,SMARCA2 activ,SMARCA2 act conf,VP16 Luc act
COc1ccccc1OCC(=O)N1CCCC(Nc2cccc(F)c2)C1 (stereo unspecified),–,–,–,–,–,–,·,·
Cc1ccccc1NS(=O)(=O)c1cccc(C(=O)Nc2cccc(C(=O)O)c2)c1,–,–,–,–,–,–,·,·
COC(=O)c1cc(-c2cc3ccccc3o2)c(=O)n2c1CCC2,·,·,·,·,·,–,·,·
O=C1CC[C@@H](O)CCN1CC[C@H](Sc1ccccc1)c1ccccc1,–,–,–,–,–,–,·,·
COC(=O)c1c(NC(=O)c2ccoc2C)sc2c1CCC2,–,·,–,–,–,–,·,·
CCCOc1ccc(-c2cn3ccccc3n2)cc1,–,–,–,–,–,8.2,–,9.7
Cc1ccc(NC(=S)NCc2cccs2)c(C)c1,–,–,–,–,–,10.2,–,–
O=C(Nc1ccccc1-c1nnc(SCc2ccc(Cl)cc2)o1)c1ccccc1,–,–,–,–,–,–,·,·
COc1cc(/C=C/c2ccc3c(Br)cc(Br)c(O)c3n2)ccc1O,–,–,·,–,–,8.7,–,7.9
CCOCCCNC(=O)C(c1ccccc1)N(Cc1cccs1)C(=O)CNC(=O)c1ccccc1 (stereo unspecified),–,–,–,–,–,8.7,–,–
CN(CC(=O)NCc1ccccc1)S(=O)(=O)c1ccc2c(c1)CCC(=O)N2,–,–,–,–,–,–,·,·
Cn1nc(/C=C/c2ccccc2)ccc1=O,–,–,–,–,–,8.9,–,–
CCc1ccccc1-n1ncc(C(=O)Nc2ccc(OC)cc2)c1C,–,·,·,·,·,8.0,–,12
C[C@@H]1OCN(C)[C@H]2C[C@H]3c4[nH]c5cccc(-c6ccc7c(c6)OCO7)c5c4CCN3C[C@@H]12,·,·,·,·,·,–,·,·
CC(=NO)c1ccc2c(c1)Cc1cc([N+](=O)[O-])ccc1-2,–,·,·,·,·,11.6,–,–
CN(C)Cc1c(C(C)(C)O)[nH]c2cc(C(F)(F)F)ccc12,·,·,·,·,·,–,·,·
Cc1cc(=O)n(-c2ccc(C(=O)O)cc2)[nH]1,–,–,–,–,–,–,·,·
CCN(CC)CCCNc1ccc2ncn3c4ccc(O)cc4c(=O)c1c23,–,·,·,·,·,8.1,34,–
COc1ccc(-c2nc3c(C(=O)NCCN(C)C)cccc3c3ccccc23)cc1,–,·,·,·,·,12,26,–
CC(=O)Nc1sc(NC(=O)c2ccc([N+](=O)[O-])cc2)nc1-c1cccs1,–,·,–,–,–,9.4,–,–
O=C(c1ccc(Br)o1)N(c1ccc(Br)cc1)C1C=CS(=O)(=O)C1 (stereo unspecified),–,–,–,–,–,–,·,·
O=C(C1CCCN1S(=O)(=O)c1ccc(Cl)s1)N1CCN(c2ccccc2)CC1 (stereo unspecified),·,·,·,·,·,–,·,·
CCOC(=O)C1(CCOc2ccccc2)CCN(Cc2ccc(O)c(Cl)c2)CC1,–,–,–,–,–,–,·,·
COC(=O)c1ccc(CN2CC3CC(c4ccccc4)N4CCCC34C2=O)cc1 (stereo unspecified),·,·,·,·,·,–,·,·
CC(C)N1CCCCC(NC(=O)c2cccc(C(F)(F)F)c2)C1=O (stereo unspecified),·,·,·,·,·,8.8,–,–
SMILES,Exocytosis inh,ALR inh,beta cell repl,PfM18AAP inh,GASC-1 inh,SMARCA2 activ,SMARCA2 act conf,VP16 Luc act
COc1ccc(C(=O)NNc2ccccc2)cc1,–,–,–,–,–,10,–,–
CCCC(=O)Nc1nnc(SCC)s1,–,–,–,–,–,8.5,–,–
CCc1ccc(NC(=O)c2cnn(-c3ccccc3)c2C)cc1,–,–,–,–,–,–,·,·
O=C(c1noc2c1CCc1ccccc1-2)N1CCOCC1,–,–,–,–,–,9.3,9.6,–
CCOC(=O)C1CCN(Cc2nc3ccc([N+](=O)[O-])cc3c(=O)n2-c2ccc(OC)cc2OC)CC1,–,–,–,–,–,9.1,–,–
Cc1ccc(-c2c(C)cc3oc(=O)cc(-c4ccccc4)c3c2C)cc1,–,·,·,·,·,–,·,·
CCCNCc1cc(Cl)c(OCC)c(Cl)c1,–,–,–,–,–,9.1,–,–
CC(=O)Nc1ccc(-c2c(C)cc3oc(=O)cc(-c4ccccc4)c3c2C)cc1,–,·,·,·,·,9.2,–,–
CC(C)Sc1nsc2nc(=O)c(/C=C3\C=Nc4ccccc43)c(N)n12,–,–,–,–,–,–,·,·
COCCNC(=O)/C(C#N)=C/c1ccc2c(c1)OCO2,–,–,–,–,–,9.1,–,–
N#CCC[C@@H]1CC[C@]2(CCCN(C(=O)c3ccc4ccccc4n3)C2)O1,·,·,·,·,·,–,·,·
O=C(NCCCc1ccccc1)c1ccc(Br)o1,–,–,–,–,–,9.7,–,–
O=C(c1cccc([N+](=O)[O-])c1)N(c1ccccn1)c1ccccn1,–,–,–,–,–,8.0,–,–
COc1cc2c3nnc(-c4ccccc4)c-3cn(Cc3ccccc3F)c2cc1OC,·,–,–,–,–,9.9,18,–
COc1ccc2c(c1)CCc1c(C(=O)NCc3cccnc3)noc1-2,–,–,–,–,–,10.2,–,6.4
CCc1cccc2c(C(=O)COC(=O)c3c(C)noc3C)c[nH]c12,–,–,–,–,–,8.6,–,–
COc1cc(C(=O)NC2CCCCN(Cc3cccc(Cl)c3)C2=O)cc(OC)c1OC (stereo unspecified),·,·,·,·,·,–,·,·
COc1cc(/C=C/c2ccc3cccc(O)c3n2)cc(Cl)c1OC,–,–,–,–,–,12,–,34
O=C(NCCc1c[nH]c2ccccc12)c1ccc(Sc2ccccc2Cl)c([N+](=O)[O-])c1,·,·,·,·,·,–,·,·
CNC(=S)NNc1nc(-c2ccccc2)c2cc(Cl)ccc2n1,–,–,–,·,–,–,·,·
O=C(Nc1nc2c(s1)C(=O)CCC2)c1ccccc1,–,–,–,–,–,8.3,9.7,12
COc1ccc(Nc2nc(CN3CCOCC3)nc3sc4c(c23)CCC(C)C4)cc1OC (stereo unspecified),·,–,–,–,–,·,·,·
O=c1cnnc(SCCc2ccccc2)[nH]1,–,–,–,–,–,8.2,–,–
